Test results reported in PubChem BioAssay AID1159580 (chemical genetic matrix, 2015).
Screen size: about 5,500 compounds; about 2,000 (36%) were called active. Another 18% or so got no clear call; they are omitted. Cut-off read from the data, not from the text of the source: active = normalized growth mostly below about 0.91 (no sharp cut-off); inconclusive = no clear call, values can overlap the other calls; inactive = mostly above about 0.92. The list shows a part of the results.

Assay: chemical genetic growth profiling, strain panel (AID 1159580);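 note: tested at 20 µM; growth read once vehicle control cultures reached saturation at 30 °C; 1 = growth at the plate median or of vehicle wells; lower values mean less growth of the strain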
Details: S. cerevisiae deletion strains, growth OD

Measured: normalized growth

CCn1c(=O)[nH]c2cc(Cl)c(Cl)cc21
inactive: locus YAL040C, strain CLN3, stronger effect = lower value 0.99 | locus YCL061C, strain MRC1 (second series), stronger effect = lower value 1.01 | locus YDR363W, strain ESC2, stronger effect = lower value 0.992 | locus YER002W, strain NOP16, stronger effect = lower value 0.986 | locus YGR078C, strain PAC10, stronger effect = lower value 0.992 | locus YMR263W, strain SAP30, stronger effect = lower value 1 | locus YMR307W, strain GAS1, stronger effect = lower value 1 | locus YNL175C, strain NOP13, stronger effect = lower value 0.98 | locus YNL197C, strain WHI3, stronger effect = lower value 1 | locus YNL224C, strain SQS1, stronger effect = lower value 1 | locus YNL322C, strain KRE1, stronger effect = lower value 1.01 | locus YOR083W, strain WHI5 (second series), stronger effect = lower value 1.04
